We go through 40 compounds from PubChem BioAssay (NCI).

The panel holds about 83,000 compounds, 20% with a hit somewhere; the sample as a whole holds those more often.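 Interpretation: 100, growth as untreated; towards 0, rising growth inhibition; 0, no net growth; 0 to -100, cell death. Compounds scoring below 10 were considered active.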 Active and inactive are the calls of the source.

The assay deals with HL-60(TB) leukemia. Put plainly: NCI-60 one-dose screen, 48 h (100 = growth as untreated, 0 = no growth, -100 = all killed). The conditions noted are these: 10 µM unless noted.
Regarding `COc1ccc(C(=O)c2cc(OC)c(OC)c(OC)c2)cc1OC(=O)CCl`, the growth was -34.4% (active).
Next, `CNC(=O)c1cccnc1`: 99.5% (inactive).
Next, `COc1ccc(C2=NN(C(N)=S)C(c3ccc4c(c3)OCO4)C2)cc1` (stereo not given): 30.4% (inactive); `COc1cc(/C=C/c2ccnc3ccccc23)cc(OC)c1OC`: 15.7% (inactive).
With `CC1=C(C#N)C(=O)NC(C)C1` (stereo not given) the figure was 91% (inactive); with `C=C[C@@H]1CCC/C=C/[C@@H]2C[C@H](O)C[C@H]2[C@H](O)/C=C/C(=O)O1`, 8.25% (active).
`C=C1C(=O)O[C@H]2[C@H]1CC/C(COC(=O)CSCSCC(=O)OC/C1=C/CC[C@@]3(C)O[C@H]3[C@H]3OC(=O)C(=C)[C@@H]3CC1)=C\CC[C@@]1(C)O[C@@H]21`: the growth is -53.9% (active).
Next, `COc1cc(C)ccc1Oc1nc(Nc2ccc(N3CCOCC3)cc2)ncc1NC(=O)Nc1cc(C(F)(F)F)cc(C(F)(F)F)c1`: 42.4% (inactive).
Next, `NC1=CC(=O)c2ccccc2C1=O`: 81.6% (inactive); `COc1cc(N=Nc2cc(Cc3ccc(N(C)C)cc3)c(N)cc2N(C)C)c2ncccc2c1`: -55.5% (active).
With `C=CCn1c(SCC(=O)Nc2ccc(C(=O)/C=C/c3ccc(Cl)cc3)cc2)nnc1-c1ccccc1` the figure was 80.9% (inactive); with `CCCCC(=O)N/N=C/c1cc(I)cc(I)c1O`, 4.46% (active); with `COc1ccc(-c2nc(SCCC(C)C)nc(N/N=C(/C)c3ccc(C)cc3)c2C#N)cc1`, 89.8% (inactive).
As to `C=CCN(CC=C)C(=O)[C@H](CC)[C@@H]1CC[C@@H](C)[C@@H]([C@H](C)[C@@H](O)[C@@H](C)C(=O)[C@H](CC)C2O[C@]3(C=CC(=O)[C@]4(CC[C@@](C)([C@H]5CC[C@](O)(CC)[C@H](C)O5)O4)O3)[C@H](C)C[C@@H]2C)O1` (stereo not given in full), the growth was -25.2% (active).
Next, `O=c1ccc2nc(-c3ccccc3)nn(-c3ccccc3)c-2c1`: -45.5% (active); `O=C1OCC2=C1C(c1cccc([N+](=O)[O-])c1)c1cc3c(cc1N2CCO)CCC3` (stereo not given): -26.9% (active); `CN1CC(c2ccc(Br)cc2)C(C(=O)c2ccc(Br)cc2)C12C(=O)Nc1ccccc12` (stereo not given): 98.4% (inactive).
With `O=c1[nH]c2c(ccc3cnccc32)c2c1CCC2` the figure was 13.4% (inactive); with `COc1ccc(Nc2ccnc(NCCNc3ccnc4cc(Cl)ccc34)n2)cc1`, 39% (inactive).
With `Nc1c(C(=O)Nc2cccc3ncccc23)sc2nc3c(cc12)C(=O)CCC3` the figure was 32.8% (inactive).
With `COc1ccc(C(=O)N=Nc2c(O)n(C)c3ccccc23)cc1`, the growth is 99.4% (inactive).
With `O=S(=O)(NCCNc1nccc(-c2c(-c3cccc(O)c3)nc3occn23)n1)c1ccc(Br)cc1` the figure was 18% (inactive); with `COc1cccc(/C=C/C(=O)c2sc(Nc3ccc(O)cc3)nc2C)c1`, 78.8% (inactive); with `Clc1ccc(CNc2ccc3nc(CCC4CCCCC4)[nH]c3c2)cc1`, 24.8% (inactive).
As for `CCN(CC)CCCCNc1c2ccc(Cl)cc2nc2ccc(OC)cc12`, the growth is -34.8% (active).
Next, `N#CC1=C(N)Oc2c(c(N)nn2-c2ccccc2)C1c1ccc(Cl)cc1Cl` (stereo not given): 96.5% (inactive); `O=C(O)Cc1cc(=O)[nH]n(-c2ccccc2)c1=O`: 95.3% (inactive); `Cc1ccc(N=NC2C(=O)N(c3ccc(Cl)cc3)N(c3ccc(Cl)cc3)C2=O)cc1`: 103% (inactive).
Next, `Cc1ccc2nc(-c3cc4c([nH]c5ccccc54)c(-c4ccc(F)c(F)c4)n3)[nH]c2c1`: 48.5% (inactive).
Take `CCc1ccc(Oc2c(-c3ccc(OCCc4cccc(C(F)(F)F)c4)cc3O)n[nH]c2C(F)(F)F)cc1`: the growth was 50.9% (inactive).
Next, `CCOC(=O)c1c(C)c(C(=O)OCC)n(C)c1C`: 85.9% (inactive); `Cn1c2c(c3ccc(Cl)c(Cl)c31)C(C#N)C1(CCNCC1)NC2=O` (stereo not given): 4.92% (active); `CC[C@H](Nc1ncnc2nc[nH]c12)c1nc2cccc(NCc3ccc(C(=O)NO)nc3)c2c(=O)n1-c1ccccc1`: 17.8% (inactive).
As to `O=C(C(=O)c1cccnc1)c1cccnc1`, the growth was 104% (inactive).
For `COc1ccc(-c2cc(-c3ccc(Cl)cc3)c(C#N)c(=O)n2CCCCC(=O)NO)cc1`, the growth is 92.7% (inactive).
For the compound `O=[N+]([O-])c1ccc(C=C2C(Cl)=C(Cl)C(Cl)=C2Cl)cc1`, the growth is 34.2% (inactive).
Next, `O=C1/C(=C/c2ccc(O)cc2)COc2ccc(-c3ccccc3)cc21`: -51% (active).
With `Cc1cnc(Nc2ccc(OCCN3CCCC3)cc2)nc1Nc1cccc(S(=O)(=O)NC(C)(C)C)c1` the figure was -39.7% (active).
Next, `COC1C/C(=N\O)C2OC(c3ccccc3)OCC2O1` (stereo not given): 101% (inactive).
As to `Cc1cc(C)c2c(N)c3cccc(C)c3nc2n1`, the growth is -19.1% (active).
